# ABHD5-PLIN5 inh = inhibitors of human ABHD5-perilipin-5 interaction | Q00G26+Q8WTS1 | Split G. princeps luciferase complementation, luminescence, 4 h | inhibition, % at 4 µM | hit rate 0.78% among 360,000 | AID 602281;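 active means inhibition above the mean inhibition across every tested compound plus 3 SD, cut at about 22% in these data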
# TLR4 MyD88 comp = inhibitors of human TLR4-MyD88 binding; O00206+Q99836; HeLa CL3-4 TLR4/MyD88 BLA complementation, FRET ratio; inhibition, % at 8.4 µM; hit rate 0.18% among 200,000; AID 861; in the data active means inhibition above about 25%
# m5-HT2A agonist = mouse HTR2A agonism via beta-arrestin recruitment; P35363; CHO-K1 mHTR2A beta-arrestin complementation, luminescence; percent of 30 µM serotonin response; activation, % at 7.6 µM; hit rate 0.66% among 360,000; AID 624169;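 active means activation above a run cutoff, the mean activation of all tested compounds plus 3 SD, cut at about 14% in these data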
# CRFBP-R2 block = antagonists of CRF-binding protein/CRF-R2 receptor complex; HEK293 CRF-R2/CRF-BP, CRF-induced calcium fluorescence; hit rate 0.59% among 350,000; AID 588475; inhibition, % at 11.8 µM;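 active means inhibition of the ligand-induced calcium signal above about 50% at the single tested concentration, limit read from the data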
# NOD2 RIPK2 PPI = blocks binding of human NOD2 to RIPK2; hit rate 0.38% among 360,000; CHO BLA complementation NOD2-RIPK2, CCF4 ratio; inhibition, % at 4.98 µM; in the data active means inhibition above about 21%
# Target sequence (O43353 whole entry, looked up): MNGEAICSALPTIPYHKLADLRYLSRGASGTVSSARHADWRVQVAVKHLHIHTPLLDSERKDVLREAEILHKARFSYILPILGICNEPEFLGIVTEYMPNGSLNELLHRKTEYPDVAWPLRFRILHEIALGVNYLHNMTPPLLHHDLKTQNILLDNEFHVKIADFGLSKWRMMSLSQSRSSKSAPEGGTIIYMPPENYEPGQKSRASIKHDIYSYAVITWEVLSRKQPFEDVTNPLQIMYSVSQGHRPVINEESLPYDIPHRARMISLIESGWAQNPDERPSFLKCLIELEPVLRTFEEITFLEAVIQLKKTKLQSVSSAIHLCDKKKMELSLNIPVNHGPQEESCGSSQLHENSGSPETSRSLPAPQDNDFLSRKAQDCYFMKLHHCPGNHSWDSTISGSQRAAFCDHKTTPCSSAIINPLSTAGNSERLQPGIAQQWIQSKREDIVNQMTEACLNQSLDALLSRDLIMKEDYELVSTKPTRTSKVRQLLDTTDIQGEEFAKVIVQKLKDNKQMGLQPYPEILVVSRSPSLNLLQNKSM
# TLR9-MyD88 block = blocks human TLR9 binding to MyD88; hit rate 0.21% among 340,000; CHO BLA complementation TLR9-MyD88, CCF4 FRET ratio; inhibition, % at 4.98 µM;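 active means inhibition above the mean over all tested compounds plus 3 SD, cut at about 21% in these data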
# Hits are given with their value; 0 = inactive; - = no result given. Hits are enriched below; roughly 2.4% of the tested compounds scored in any of these assays.
SMILES,ABHD5-PLIN5 inh,TLR4 MyD88 comp,m5-HT2A agonist,CRFBP-R2 block,NOD2 RIPK2 PPI,TLR9-MyD88 block
C#CCOCCOCCOCCNc1nc(N2CCN(C(=O)CCCCCCCCCCNC(=O)[C@H]([C@@H](C)CC)n3cc(CCCCN=C(N)N)nn3)CC2)nc(N2CCN(C(=O)CCCCCCCCCCNC(=O)[C@@H]([C@H](C)O)n3cc(C)nn3)CC2)n1,56,-,0,0,41,0
COCCNC(=O)C1(C)CCN(C(=O)/C=C/c2ccccc2)C1 (stereo not drawn),0,-,0,-,0,-
O=C(c1ccccc1Cl)N(Cc1ccc(Cl)c(Cl)c1)N1C(=O)CCCC1=O,0,0,0,0,0,0
Cc1ccccc1NC(=O)c1ccc(-c2ccc(Cl)cc2Cl)o1,0,0,0,66,0,0
O=[N+]([O-])c1cccc(-c2nc(-c3ccccn3)no2)c1,0,-,0,59.4,0,0
COc1ccccc1C(=O)NCCC(=O)N1CC=C(c2ccccc2)CC1,24,-,0,0,0,0
N#Cc1ccsc1NC(=O)c1cccc([N+](=O)[O-])c1,0,0,0,63,0,0
Cc1ccc(Nc2c(O)nc[nH]c2=O)cc1,0,-,0,73,0,0
CCOC(=O)C(c1nc2ccccc2[nH]1)n1c(-c2ccccn2)nc2ccccc21 (stereo not drawn),0,-,0,-,0,-
COCc1ccc(CN2CCC(C(=O)Nc3cccc(-c4cscn4)c3)CC2)o1,0,-,0,90,0,0
O=C(c1ccco1)N1CCN=C1SCc1ccccc1Cl,0,0,0,101,0,0
CNc1nc(Cl)nc2c1ncn2-c1ccccc1,0,-,0,0,0,0
CCOC(=O)c1c(-c2ccc(C)o2)csc1NC(=O)CN1CCCCC1,0,0,0,0,0,0
COc1ccc(C(C[N+](=O)[O-])C2(c3ccc(OC)c(OC)c3)C(=O)c3ccccc3C2=O)cc1 (stereo not drawn),84,0,0,0,82,0
Cc1cc(-c2csc(N)n2)c(C)n1Cc1ccco1,23,0,0,0,0,0
Cc1ccccc1/C=N/Nc1ccnc2cc(Cl)ccc12,0,0,0,0,0,0
Cc1ccc(S(=O)(=O)/N=C2/NC(=O)/C(=C/c3ccc(Br)o3)S2)cc1,0,0,0,55,0,0
CC(C)CSC1=NSC2=NC(=O)/C(=C\c3cccs3)C(=N)N12,0,0,0,75,0,0
Cc1cccc(C)c1NC(=O)CSc1nnc(-c2ccco2)c(-c2ccco2)n1,23,0,0,0,0,0
CCOC(=O)[C@]12CCC=C1N(Cc1ccc3c(c1)OCO3)C(=O)[C@H](CC(=O)NCCC(C)C)C2,0,-,0,-,0,-
CCOc1ccc(C(CCc2ccccc2)NC(=O)c2ccccc2OC)cc1OCC (stereo not drawn),0,0,0,75.7,0,0
COc1ccc(OC)c(N2C(=O)c3ccccc3C2c2nnnn2-c2ccc3c(c2)OCCO3)c1 (stereo not drawn),0,-,0,-,0,-
COc1ccc(-c2csc3ncnc(N4CCN(CCO)CC4)c23)cc1,0,-,0,0,0,0
CCc1nc2ccc(C(=O)NCCOc3ccc(OC)cc3)cn2c1N(C=O)Cc1ccc(OC)cc1,0,-,0,-,0,-
Cc1cc(C)cc(C(O)c2ncc(-c3ccccc3F)[nH]2)c1 (stereo not drawn),0,-,0,-,0,-
SMILES,ABHD5-PLIN5 inh,TLR4 MyD88 comp,m5-HT2A agonist,CRFBP-R2 block,NOD2 RIPK2 PPI,TLR9-MyD88 block
CN(C)CCCNC(=O)C[C@H]1C[C@H](C(=O)N2CCCCC2)[C@@]2(CCc3ccccc3)c3[nH]c4ccc(Cl)cc4c3CCN2C1=O,22.0,-,0,0,0,0
Cc1ccc(-c2nc3c(Cl)cc(C(F)(F)F)cn3c2Cc2ccsc2)cc1,0,-,0,-,0,-
COC(=O)c1ccc2nc3c(cc2c1)[C@@H]1CCN2C(=O)CCC[C@H](C3)[C@H]12,0,-,0,87,0,0
Cc1ccccc1Nc1nc(N)nc(COC(=O)c2ccccc2)n1,0,0,0,0,0,0
O=C(O)c1cccc2cccc(-c3c4ccc(=O)c(O)c-4oc4c(O)c(O)ccc34)c12,0,-,0,51,0,0
Cc1nc2c(OCc3ccc(C#N)cc3)cccn2c1N(C)C(=O)CCC1CCCC1,0,-,0,-,0,-
NS(=O)(=O)c1ccc(NC(=O)COC(=O)COc2ccc3ccccc3c2)cc1,0,0,17,0,0,0
O=C(C[C@@H]1CC[C@H](NC(=O)Cc2ccccn2)[C@@H](CO)O1)NCCc1ccccc1,0,-,0,-,0,-
CCOc1ccc(C2/C(=C(\O)c3ccc4c(c3)OCCO4)C(=O)C(=O)N2CCCN2CCOCC2)cc1 (stereo not drawn),0,-,0,55.1,0,0
COC(=O)c1sc(-c2ccc(Cl)cc2)cc1NC(=O)CSCC(=O)O,0,-,0,0,0,0
Fc1cccc(CO/N=C/c2c(-c3ccccc3)nc3ccc(Cl)cn23)c1,0,0,0,0,0,0
Cc1nn2c(N)c(-c3ccccc3)cnc2c1-c1ccc(Cl)cc1,0,-,0,54,0,0
COc1cccc(-c2ccc3ncnc(NCc4cccs4)c3c2)c1,0,-,0,54,0,0
CCOc1ccc(C(CCc2ccccc2)NC(=O)c2ccccc2F)cc1OCC (stereo not drawn),0,0,0,0,0,0
CCOC(=O)c1c(-c2ccc(C)o2)csc1NC(=O)CSc1nncs1,47,0,0,0,22,0
CSCc1cc(C(=O)NCCN2CCOCC2)c(N)s1,0,-,0,-,0,-
Cc1ccc(C)c(NC(=S)Nc2ncccc2C)c1,0,0,0,124,0,0
Cc1cccn2c(/C=N/OCc3cccc(F)c3)c(-c3ccc(Cl)cc3)nc12,0,0,0,95,0,0
CC(=O)Nc1cc(-c2ccc(N(C)C)cc2)cn2c(-c3ccc(F)cc3)cnc12,0,-,0,-,0,-
CCCC(=O)N1CCCC1(C)C(=O)Nc1ccc(-n2cncn2)cc1 (stereo not drawn),0,-,0,-,0,-
O=C(Nc1ccccn1)c1ccc(S(=O)(=O)N2CCCCC2)cc1,0,-,0,0,0,0
C#CCN(CC(=O)OCC)S(=O)(=O)CCNC1CC1,0,-,0,-,0,-
CCCc1nc2c3ccccc3ccn2c1Cc1ccc(OC)cc1C,0,-,0,-,0,-
Cc1cccnc1C1=NOC(Cc2ccccc2)C(=O)N1Cc1ccc2c(c1)OCO2 (stereo not drawn),0,-,0,-,0,-
CCN(CC)Cc1c(C)[nH]c2ccc(NC(C)=O)cc2c1=O,0,-,0,67,0,0
COc1cccc(CCOC(=O)c2c(-c3ccsc3)oc3c2C(OC(C)=O)CCC3)c1 (stereo not drawn),0,-,0,-,0,-

# Screening results deposited in PubChem by several laboratories.
